The source made the active and inactive calls. How the source made its calls: active means hit-call score of the fitted dose curve at least 0.9, where 1 is the maximum; inactive means score below 0.9.
Tests used:
Details in all cases: mRNA level, 48 h; actives raise or lower the signal
CYP2E1 (gene 1571) = experiment: LTEA_HepaRG_CYP2E1: Life Technologies and Expression Analysis (LTEA) Assay for CYP2E1 using HepaRG (AID 2283485)
Summary of the method: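 HepaRG cells, plated 48 h, then exposed 48 h in serum-free induction medium to eight half-log concentrations from 100 uM in 0.5% DMSO, duplicate. CYP2E1 mRNA by qRT-PCR, normalized to ACTB/GAPDH/POLR2A; bidirectional fit versus DMSO.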

CYP4A11 (gene 1579) = experiment: LTEA_HepaRG_CYP4A11: Life Technologies and Expression Analysis (LTEA) Assay for CYP4A11 using HepaRG (AID 2283486)
Summary of the method: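 Readout is CYP4A11 transcript level by qRT-PCR, normalized to three housekeeping genes and fitted bidirectionally against 0.5% DMSO. Human HepaRG cells were treated 48 h, in duplicate, with an 8-point half-log series topping at 100 uM.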

[1] = read-out: DNA damage-inducible transcript 3 (DDIT3), DDIT3 (gene 1649); experiment: LTEA_HepaRG_DDIT3: Life Technologies and Expression Analysis (LTEA) Assay for DNA damage-inducible transcript 3 (DDIT3) using HepaRG (AID 2283488)
Summary of the method: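 HepaRG cells, 48 h after plating, exposed 48 h in serum-free induction medium to 8 half-log concentrations up to 100 uM in 0.5% DMSO, in duplicate. DDIT3 mRNA measured by TaqMan qRT-PCR, normalized to ACTB, GAPDH and POLR2A. Fitted bidirectionally against DMSO.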

[2] = read-out: Pro-epidermal growth factor (Homo sapiens) (UniProt P01133); experiment: LTEA_HepaRG_EGF: Life Technologies and Expression Analysis (LTEA) Assay for Epidermal growth factor (EGF) using HepaRG (AID 2283489)
Summary of the method: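 EGF transcript measured by Fluidigm TaqMan qRT-PCR with three housekeeping genes for normalization, 48 h after dosing HepaRG cultures in duplicate (top 100 uM, half-log steps, 0.5% DMSO vehicle). Gain or loss relative to DMSO fitted.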

[3] = read-out: Early growth response protein 1 (EGR1) transcription factor, EGR1 (gene 1958); experiment: LTEA_HepaRG_EGR1: Life Technologies and Expression Analysis (LTEA) Assay for Early growth response protein 1 (EGR1) transcription factor using HepaRG (AID 2283490)
Summary of the method: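 Differentiated human HepaRG cells in serum-free induction medium were exposed in duplicate for 48 h to eight concentrations (top 100 uM, half-log steps) in 0.5% DMSO. EGR1 mRNA was quantified by qRT-PCR, normalized to ACTB, GAPDH and POLR2A, and fitted bidirectionally versus DMSO.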

[4] = read-out: Ezrin (EZR), EZR (gene 7430); experiment: LTEA_HepaRG_EZR: Life Technologies and Expression Analysis (LTEA) Assay for Ezrin (EZR) using HepaRG (AID 2283491)
Summary of the method: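 Read-out is EZR transcript level by qRT-PCR, normalized to three housekeeping genes and fitted bidirectionally against the DMSO control. Human HepaRG cells received test chemicals for 48 h at eight half-log concentrations up to 100 uM in 0.5% DMSO.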

[5] = read-out: Fatty Acid-Binding Protein 1 (FABP1), FABP1 (gene 2168); experiment: LTEA_HepaRG_FABP1: Life Technologies and Expression Analysis (LTEA) Assay for Fatty Acid-Binding Protein 1 (FABP1) using HepaRG (AID 2283494)
Summary of the method: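 Differentiated human HepaRG cells were exposed in duplicate for 48 h in serum-free induction medium to 8-point half-log concentration series topping at 100 uM in 0.5% DMSO. FABP1 mRNA measured by TaqMan qRT-PCR, normalized to ACTB/GAPDH/POLR2A; bidirectional fit versus DMSO.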

[6] = read-out: Cytochrome P450 4A22 (Homo sapiens) (UniProt Q5TCH4); experiment: LTEA_HepaRG_CYP4A22: Life Technologies and Expression Analysis (LTEA) Assay for Cytochrome P450 4A22 (CYP4A22) using HepaRG (AID 2283495)
Summary of the method: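 Gene expression measured by qRT-PCR against three housekeeping genes (ACTB, GAPDH, POLR2A), with gain or loss fitted relative to 0.5% DMSO vehicle. HepaRG cultures received 48 h chemical treatment, top concentration 100 uM, half-log steps, duplicate wells.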

[7] = read-out: Cytochrome P450 7A1 (Homo sapiens) (UniProt P22680); experiment: LTEA_HepaRG_CYP7A1: Life Technologies and Expression Analysis (LTEA) Assay for Cytochrome P450 7A1 (CYP7A1) using HepaRG (AID 2283496)
Summary of the method: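 HepaRG cells plated 48 h, then switched to serum-free induction medium and exposed in duplicate for 48 h to 8-point half-log series from 100 uM in 0.5% DMSO. CYP7A1 mRNA by qRT-PCR (TaqMan), normalized to ACTB/GAPDH/POLR2A; bidirectional fit versus DMSO.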

[8] = read-out: Glutathione S-Transferase (GSTA2), GSTA2 (gene 2939); experiment: LTEA_HepaRG_GSTA2: Life Technologies and Expression Analysis (LTEA) Assay for Glutathione S-Transferase (GSTA2) using HepaRG (AID 2283497)
Summary of the method: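 Human HepaRG cells, plated 48 h, then exposed in serum-free induction medium for 48 h to eight half-log concentrations up to 100 uM in 0.5% DMSO, duplicate. GSTA2 mRNA by qRT-PCR, normalized to ACTB/GAPDH/POLR2A; bidirectional fit versus DMSO.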

[9] = read-out: Glutamate-cysteine ligase catalytic (GCLC), GCLC (gene 2729); experiment: LTEA_HepaRG_GCLC: Life Technologies and Expression Analysis (LTEA) Assay for Glutamate-cysteine ligase catalytic (GCLC) using HepaRG (AID 2283498)
Summary of the method: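 Differentiated human HepaRG cells, plated 48 h then switched to serum-free induction medium, were exposed in duplicate for 48 h to 8 half-log concentrations topping at 100 uM in 0.5% DMSO. GCLC mRNA was quantified by qRT-PCR against ACTB, GAPDH and POLR2A.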

[10] = read-out: growth arrest and DNA damage 45 (GADD45G), GADD45G (gene 10912); experiment: LTEA_HepaRG_GADD45G: Life Technologies and Expression Analysis (LTEA) Assay for growth arrest and DNA damage 45 (GADD45G) using HepaRG (AID 2283499)
Summary of the method: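 GADD45G transcript level by qRT-PCR (housekeeping-normalized: ACTB, GAPDH, POLR2A) after 48 h chemical treatment of a single HepaRG lot in serum-free induction medium; eight-point half-log series up to 100 uM in 0.5% DMSO, duplicates, up- or down-regulation scored.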

[11] = read-out: Glutamate-cysteine ligase regulatory (GCLM), GCLM (gene 2730); experiment: LTEA_HepaRG_GCLM: Life Technologies and Expression Analysis (LTEA) Assay for Glutamate-cysteine ligase regulatory (GCLM) using HepaRG (AID 2283500)
Summary of the method: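 Differentiated HepaRG cells exposed 48 h in serum-free induction medium to eight half-log concentrations up to 100 uM (0.5% DMSO). GCLM mRNA by TaqMan qRT-PCR, normalized to ACTB, GAPDH and POLR2A; bidirectional fit versus DMSO.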

[12] = read-out: Glutathione S-transferase M3 (GSTM3), GSTM3 (gene 2947); experiment: LTEA_HepaRG_GSTM3: Life Technologies and Expression Analysis (LTEA) Assay for Glutathione S-transferase M3 (GSTM3) using HepaRG (AID 2283501)
Summary of the method: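 GSTM3 transcript levels came from Fluidigm TaqMan qRT-PCR normalized to three housekeeping genes, fitted in both directions against DMSO. HepaRG cultures received chemicals for 48 h in serum-free induction medium (0.5% DMSO), 8 half-log concentrations up to 100 uM, duplicate.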

[13] = read-out: Heat shock 70 kDa protein 1 (HSPA1A), gene 3303; experiment: LTEA_HepaRG_HSPA1A: Life Technologies and Expression Analysis (LTEA) Assay for Heat shock 70 kDa protein 1 (HSPA1A) using HepaRG (AID 2283502)
Summary of the method: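 Human HepaRG cells in serum-free induction medium were exposed in duplicate for 48 h to 8 half-log concentrations, highest 100 uM, in 0.5% DMSO. HSPA1A mRNA read by TaqMan qRT-PCR, normalized to ACTB, GAPDH, POLR2A, fitted bidirectionally against DMSO.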

[14] = read-out: Hypoxia-inducible factor 1-alpha (Homo sapiens) (UniProt Q16665); experiment: LTEA_HepaRG_HIF1A: Life Technologies and Expression Analysis (LTEA) Assay for Hypoxia-inducible factor 1 (HIF1A) Trancription factor using HepaRG (AID 2283503)
Summary of the method: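 Differentiated HepaRG cells in serum-free induction medium exposed 48 h, in duplicate, to 8-point half-log series from 100 uM in 0.5% DMSO. HIF1A mRNA measured by TaqMan qRT-PCR, normalized to ACTB/GAPDH/POLR2A, fitted bidirectionally versus DMSO.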

CYP2C9 (gene 1559) = experiment: LTEA_HepaRG_CYP2C9: Life Technologies and Expression Analysis (LTEA) Assay for CYP2C9 using HepaRG (AID 2283484)
Summary of the method: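 Differentiated human HepaRG cells were exposed 48 h in serum-free induction medium to eight half-log concentrations up to 100 uM in 0.5% DMSO. CYP2C9 mRNA was measured by qRT-PCR, normalized to ACTB, GAPDH and POLR2A, and fitted bidirectionally against DMSO.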

[15] = read-out: Cytochrome P450 3A4 (Homo sapiens) (UniProt P08684); experiment: LTEA_HepaRG_CYP3A4: Life Technologies and Expression Analysis (LTEA) Assay for CYP3A4 using HepaRG (AID 2283487)
Summary of the method: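 HepaRG, 48 h exposure, 8-pt CRC from 100 uM (half-log), 0.5% DMSO, duplicates; serum-free induction medium. Readout: CYP3A4 mRNA, qRT-PCR, ACTB/GAPDH/POLR2A normalization. Bidirectional fit vs DMSO.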

[16] = read-out: Cytochrome P450 3A7 (Homo sapiens) (UniProt P24462); experiment: LTEA_HepaRG_CYP3A7: Life Technologies and Expression Analysis (LTEA) Assay for CYP3A7 using HepaRG (AID 2283492)
Summary of the method: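 CYP3A7 transcript measured by qRT-PCR (ACTB, GAPDH, POLR2A normalization) after 48 h chemical exposure of HepaRG cells in duplicate. Eight half-log concentrations, maximum 100 uM, 0.5% DMSO vehicle; bidirectional curve fitting against DMSO baseline.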

Measured: AC50

Chain of Cytochrome P450 3A7 (Homo sapiens) (P24462 whole entry, looked up): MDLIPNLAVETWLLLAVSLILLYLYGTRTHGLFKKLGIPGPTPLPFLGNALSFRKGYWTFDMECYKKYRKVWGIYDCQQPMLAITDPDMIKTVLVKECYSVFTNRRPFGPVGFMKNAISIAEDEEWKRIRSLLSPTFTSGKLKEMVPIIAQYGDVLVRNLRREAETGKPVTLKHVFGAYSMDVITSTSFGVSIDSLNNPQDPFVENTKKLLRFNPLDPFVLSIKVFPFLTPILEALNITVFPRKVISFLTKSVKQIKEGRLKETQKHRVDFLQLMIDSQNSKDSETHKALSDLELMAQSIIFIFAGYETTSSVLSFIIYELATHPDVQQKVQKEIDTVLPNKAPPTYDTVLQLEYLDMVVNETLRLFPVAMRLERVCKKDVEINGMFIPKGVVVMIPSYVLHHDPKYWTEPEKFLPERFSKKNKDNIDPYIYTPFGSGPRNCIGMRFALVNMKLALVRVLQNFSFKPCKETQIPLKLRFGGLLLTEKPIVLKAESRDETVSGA
Chain of Hypoxia-inducible factor 1-alpha (Homo sapiens) (Q16665 whole entry, looked up): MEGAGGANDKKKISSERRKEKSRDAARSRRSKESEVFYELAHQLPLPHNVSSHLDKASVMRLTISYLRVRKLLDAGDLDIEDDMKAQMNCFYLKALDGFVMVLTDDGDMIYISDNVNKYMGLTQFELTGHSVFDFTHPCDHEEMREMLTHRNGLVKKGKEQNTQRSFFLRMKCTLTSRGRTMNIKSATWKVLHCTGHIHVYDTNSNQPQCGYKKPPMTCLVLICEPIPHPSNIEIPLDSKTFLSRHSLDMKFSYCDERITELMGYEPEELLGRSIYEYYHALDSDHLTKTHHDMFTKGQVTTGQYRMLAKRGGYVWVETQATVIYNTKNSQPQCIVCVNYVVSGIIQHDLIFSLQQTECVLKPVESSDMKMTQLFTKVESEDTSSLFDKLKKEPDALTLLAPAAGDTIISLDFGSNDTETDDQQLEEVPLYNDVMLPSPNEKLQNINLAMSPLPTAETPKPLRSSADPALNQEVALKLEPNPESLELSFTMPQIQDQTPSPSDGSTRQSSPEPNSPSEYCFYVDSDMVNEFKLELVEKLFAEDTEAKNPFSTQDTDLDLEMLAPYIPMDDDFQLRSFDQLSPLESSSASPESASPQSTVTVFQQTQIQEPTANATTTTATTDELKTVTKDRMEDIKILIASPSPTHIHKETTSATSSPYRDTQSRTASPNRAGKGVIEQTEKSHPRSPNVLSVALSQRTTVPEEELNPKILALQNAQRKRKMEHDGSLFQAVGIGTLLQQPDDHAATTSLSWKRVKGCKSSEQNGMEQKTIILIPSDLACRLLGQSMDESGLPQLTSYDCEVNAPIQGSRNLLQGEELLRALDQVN
Chain of Cytochrome P450 3A4 (Homo sapiens) (P08684 whole entry, looked up): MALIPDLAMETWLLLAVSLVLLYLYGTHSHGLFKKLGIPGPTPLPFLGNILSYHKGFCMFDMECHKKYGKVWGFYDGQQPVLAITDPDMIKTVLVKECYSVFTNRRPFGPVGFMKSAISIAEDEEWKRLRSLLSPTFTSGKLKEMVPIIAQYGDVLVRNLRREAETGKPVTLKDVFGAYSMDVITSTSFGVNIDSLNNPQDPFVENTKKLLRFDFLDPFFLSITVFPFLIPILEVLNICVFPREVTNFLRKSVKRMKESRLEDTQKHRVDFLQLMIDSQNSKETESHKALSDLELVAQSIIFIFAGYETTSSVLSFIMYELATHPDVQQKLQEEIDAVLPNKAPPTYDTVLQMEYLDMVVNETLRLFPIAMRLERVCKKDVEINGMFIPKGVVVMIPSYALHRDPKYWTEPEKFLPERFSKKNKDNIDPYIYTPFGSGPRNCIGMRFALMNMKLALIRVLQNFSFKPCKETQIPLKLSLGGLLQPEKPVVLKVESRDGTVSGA

CC(=O)S[C@@H]1CC2=CC(=O)CC[C@]2(C)[C@H]2CC[C@@]3(C)[C@@H](CC[C@@]34CCC(=O)O4)[C@H]12
inactive: [1] | [2] | [3] | [11] | [12] | [13] | [14]
active: CYP2E1 (gene 1571) 63 µM | CYP4A11 (gene 1579) 51.8 µM | [4] 0.387 µM | [5] 54.4 µM | [6] 50 µM | [7] 62.4 µM | [8] 69.5 µM | [9] 50 µM | [10] 32.7 µM

COc1c(Cl)ccc(Cl)c1C(=O)O
not listed: [2] | [6] | [7] | [9]
inactive: all other assays above

CCSC(=O)N(CC(C)C)CC(C)C
not listed: [9]
inactive: all other assays above

COC(=O)c1ccc(I)cc1S(=O)(=O)NC(=O)Nc1nc(C)nc(OC)n1
active: [15] 29.3 µM
not listed: [7] | [9] | [14]
inactive: all other assays above

C#C[C@]1(O)CC[C@H]2[C@@H]3CCC4=CC(=O)CC[C@@H]4[C@H]3CC[C@@]21CC
active: CYP2E1 (gene 1571) 0.00149 µM | CYP4A11 (gene 1579) 0.0276 µM | [5] 0.713 µM | [7] 0.056 µM
not listed: [9] | [16]
inactive: all other assays above
